# An excerpt weighted towards active compounds, which were near 19% of everything screened.
# KB-3-1 cytotox: kills parental KB-3-1 adenocarcinoma cells. KB-3-1 viability, CellTiter-Glo ATP luminescence, 72 h. Potency, µM (highest dose often 46.1 µM), most hits filed as cytotoxic. actives 1.4% (n = 400,000). AID 1347075; also: nearly all actives have a fitted effect of over 60% in size
#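 72 h, 37 °C compound treatment of KB-3-1 parental cells; CellTiter-Glo added, 10 min, luminescence read. Data corrected against DMSO-only plates and normalized before curve fitting.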
# DT40 TDP1 no CPT: qHTS for Inhibitors of human tyrosyl-DNA phosphodiesterase 1 (TDP1): qHTS in cells in absence of CPT; actives 15% (n = 420,000); Potency, µM (doses to about 46.2 µM), without a hit: top-dose activity change, negative = growth inhibition, usual class: inhibitors; DT40 Tdp1-/- hTDP1 cells, no CPT, ATP luminescence, 48 h; also: nearly all actives have a fitted effect of over 55% in size
#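 A cellular qHTS used chicken DT40 cells lacking endogenous Tdp1 but carrying stably transfected human TDP1. Compounds were applied without camptothecin, and cell growth kinetics were judged by ATP-dependent luminescence after ≥48 hr.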
# DT40 TDP1 CPT: growth inhibition of DT40 Tdp1-/-;hTDP1 cells with camptothecin (screen for TDP1 inhibitors); chicken DT40 Tdp1-/-;hTDP1 cells + 20 nM CPT, ATP luminescence, 48 h; Potency, µM (series often up to 46.2 µM), without a hit: at the top dose activity change, negative = growth inhibition, most hits filed as inhibitors; actives 12% (n = 420,000); also: nearly all actives have a fitted effect of over 55% in size
#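 Chicken DT40 Tdp1-/- cells complemented with human TDP1, 400 cells/well, exposed to compounds plus 20 nM camptothecin for at least 48 h at 37 C; viability read as ATP content by CellTiter-Glo luminescence.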
# HT1080 IDH1KD tx: toxicity to HT-1080 IDH1 knockdown cells (counter line) | HT-1080 IDH1 knockdown viability, ATP luminescence, 48 h | Potency, µM (top dose mostly 46.1 µM), for the others: top-dose activity, negative = toxicity, actives largely listed as cytotoxic | actives 2% (n = 360,000) | AID 686971;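 also: 0% = DMSO wells and -100% = cell-free medium wells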
#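 Using the IDH1-knockdown HT-1080 line run in the same batch and compound series as the NT line, viability after 48 h at 37 °C was determined by CellTiter-Glo luminescence and expressed as % activity.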
# HT1080-NT tox: kills 2HG-producing HT-1080-NT fibrosarcoma cells. Potency, µM (titrated, usually from 46.1 µM), inactives show at the highest dose activity, negative = less viability, hits mostly cytotoxic. HT-1080-NT fibrosarcoma viability, CellTiter-Glo ATP luminescence, 48 h. actives 1.6% (n = 360,000);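 also: NT is the 2HG producing partner of a matched IDH1 knockdown line; 0% = DMSO-treated cells and -100% = media-only wells without cells; nearly all actives have a fitted effect of over 55% in size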
#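 Compounds were tested in concentration-response format on HT-1080-NT cells for 48 hours at 37 degrees C. Cell viability came from CellTiter-Glo luminescence; curves were classified by r2, response magnitude and activity.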
# KB-V1 MDR tox: KB-V1 MDR subline cytotoxicity; actives 3.4% (n = 400,000); Potency, µM (top dose mostly 46.1 µM), actives largely listed as cytotoxic; KB-V1 MDR cells viability, CellTiter-Glo, 72 h; also: nearly all actives have a fitted effect of over 60% in size
#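 Luminescent ATP read-out (CellTiter-Glo, 10 min) measures survival of drug-selected KB-V1 MDR cells after 72 h, 37 degrees C compound exposure. Medium: phenol-red-free DMEM, 10% FBS. Values from fitted concentration-response curves.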
# Starred values were filed as active, the others as inactive; i = inactive; ? = inconclusive; . = no result given; ! = a repeat was not active; [ ] = dose if it differs, or a comment. Calls follow the shape of the dose curve; as a rule, active = well fitted curve in the direction sought with a large enough effect; inconclusive = small, poorly fitted or top-dose-only effect, or another doubt; inactive = no such curve, though single readings can be large; an effect the other way counts as inactive or inconclusive. Unless noted, % is scaled to controls: 0 for no effect and ±100 for the full control effect; potency is read from the fitted curve at half-maximal effect.
SMILES,KB-3-1 cytotox,DT40 TDP1 no CPT,DT40 TDP1 CPT,HT1080 IDH1KD tx,HT1080-NT tox,KB-V1 MDR tox
O=C(NCc1ccco1)c1ccc2c(=O)n(Cc3ccco3)c(SCC(=O)N3CCCC3)nc2c1,i,?,26µM*,-7%,-11%,i
CCOc1ccc2nc(NCCNC(=O)c3cc(OC)c(OC)c(OC)c3)c(C#N)cc2c1,i,?,-20%,4%,-9%,i
Cn1c(=O)[nH]c2cc(-c3noc(-c4cccc(Cl)c4)n3)ccc21,i,9%,5%,.,.,i
COc1ccccc1NC(=O)CN1CCN(CC(=O)Nc2ccc(OCc3ccccc3)cc2)CC1,i,16µM*,?,?,?,?
N#Cc1ccc(-c2csc(NNC(=O)c3ccc(Br)cc3)n2)cc1,i,5.8µM*,5.2µM*,5.2µM*,8.2µM*,i
Cc1ccc(C(=O)Nn2cnnc2)cc1,i,-4%,7%,11%,23%,i
O=C(/C=C/c1ccccc1)NC(=S)NNC(=O)c1cccnc1,i,5.8µM*,13µM*,-10%,-5%,i
Cc1cccc(N2CCN(C(=O)c3cccc(-n4c(C)nc5cccnc54)c3)CC2C)c1 (configuration not stated),i,6.5µM*,8.2µM*,.,.,i
COc1ccc(-c2nnc(CSc3nc4ccccc4c(=O)n3C)o2)cc1OC,i,21µM*,15µM*,-12%,2%,3.7µM*
NC(=O)c1nc[nH]c1C(=O)Nc1cccc(NC(=O)c2cccc(C(F)(F)F)c2)c1,i,?,-19%,1%,0%,?
CSCCC(NS(=O)(=O)c1ccc(Cl)cc1)C(=O)OCC(=O)N1CCCc2ccccc21 (configuration not stated),i,18µM*,23µM*,7%,0%,i
COC(=O)c1c(-n2c(C)cc(C=O)c2C)sc2c1CCCC2,i,22µM*,?,-16%,10%,?
CCc1ccc(OCC(=O)Nc2ccncc2)c(Br)c1,?,10µM*,?,?,?,9.2µM*
CN(C(=O)c1cc2c(cc1Br)OCO2)c1cccc2ccccc12,i,21µM*,?,-21%,-9%,?
COc1ccc(NC(=O)c2ccccc2OCc2c(C)noc2C)cc1OC,i,8%,-4%,7%,4%,?
Cc1ccsc1C(=O)N1CCN(c2ncc(C(F)(F)F)cc2Cl)CC1,?,15µM*,12µM*,-18%,-16%,?
C/C(NCCc1ccccc1)=C1/CCOC1=O,i,-14%,-3%,0%,1%,i
CCc1cccc(C)c1NC(=O)CCCn1nc(C)c2sc3ccccc3c2c1=O,i,-14%,-5%,.,.,i
C=CCNC(=O)c1ccc2c3n(nc2c1)-c1ccccc1CO3,i,23µM*,15µM*,?,?,i
COc1ccc(-c2cnc(C)o2)cc1S(=O)(=O)Nc1ccc(C)c(F)c1,5.8µM*,2.6µM*,2.6µM*,.,.,5.8µM*
OCCNc1nc(Nc2ccc(Br)cc2)nc2ccccc12,i,6.5µM*,5.8µM*,?,?,?
C=CCc1ccccc1OCC(O)CN1CCN(c2ccc(OC)cc2)CC1 (configuration not stated),i,?,16µM*,3%,0%,i
CC1=C(C(=O)Nc2ccc(C)cc2C)C(c2ccc([N+](=O)[O-])cc2)n2ncc(C(=O)Nc3ccc(F)cc3)c2N1 (configuration not stated),.,8.2µM*,8.2µM*,.,.,.
Cc1ccccc1Cn1c(=O)n(CC2CCC(C(=O)NCCc3ccccc3)CC2)c(=O)c2ccccc21 (configuration not stated),?,29µM*,21µM*,-2%,0%,i
CN(C)c1ccc(O)c2c1C[C@H]1C[C@H]3[C@H](N(C)C)C(=O)C(C(N)=O)=C(O)[C@@]3(O)C(=O)C1=C2O,.,21µM*!,6.5µM*,.,.,.
SMILES,KB-3-1 cytotox,DT40 TDP1 no CPT,DT40 TDP1 CPT,HT1080 IDH1KD tx,HT1080-NT tox,KB-V1 MDR tox
CCOC(=O)c1cc(-c2ccccc2)n(CCCC(=O)Nc2cccc(Cl)c2C)c1C,i,?,?,.,.,i
COc1ccc2[nH]c(=O)c(CNc3ccccc3OC)cc2c1,i,13µM*,6.5µM*,-10%,-20%,?
Cc1ccc(OCCCCCCN2CCNCC2)cc1,i,21µM*,18µM*,?,?,i
O=C(CSc1ccccc1)N1CCc2ccccc21,i,-1%,-4%,-1%,5%,i
CC1(C)Cc2c(C#N)c(SCC(=O)c3ccccc3)nc(N3CCOCC3)c2CO1,?,-83%,-81%,-10%,5%,i
COc1ccc(C(=O)Oc2c(Sc3ccccc3)c(C)nn2-c2ccccc2)cc1OC,i,?,?,.,.,i
CCCCNC(=O)C1(C)CCN1C(=O)c1cc(F)ccc1C (configuration not stated),i,-19%,-16%,16%,23%,i
O=C(NCc1ccc(F)cc1)c1ccc2c(Cl)c3c(nc2c1)CCCC3,.,16µM*,?,.,.,.
Cc1cc(C)c2c(n1)nn1c(C)c(CCC(=O)NCc3ccc(Cl)cc3)c(C)nc21,i,?,-26%,.,.,i
COc1ccc(C(=O)N[C@H](C(=O)NCc2ccc(C)cc2)C(C)C)cc1,i,-29%,-5%,-23%,4%,?
Cc1cc(Br)ccc1NC(=O)CN1C(=O)C2C3CC(c4ccccc4)C(C3)C2C1=O (configuration not stated),i,16µM*,?,-24%,-12%,21µM*
COC(=O)[C@H](Cc1ccccc1)NC(=O)C1CCN(C(=O)[C@H](C)NS(=O)(=O)c2ccc(C)cc2)CC1,i,7%,-8%,-4%,-7%,i
C=Cn1cc[n+](CC(=O)c2ccc(OC)cc2)c1,i,21µM*,?,5%,8%,?
O=[N+]([O-])c1cc(-c2nc3nc4ccccc4nc3n2CCc2ccccc2)cc([N+](=O)[O-])c1,i,?,19%,18%,0%,i
Cc1ccccc1NC(=O)c1cccc(S(=O)(=O)N2CCCCC2)c1,i,-29%,-4%,-3%,-7%,i

# Assay outcomes as filed in PubChem.
